About 18,000 (4.4%) of roughly 410,000 compounds were called active. Another 7% or so got no clear call; they are omitted. No stated cut-off is given here; in the data, active means activity change below about -60%; inconclusive means no clear call, values can overlap the other calls; inactive means above about -39%. Many of the other results were omitted from the sample, so actives are more common in it than they were.
Test: qHTS Assay for inhibitors of the human cytomegalovirus (HCMV)
Conditions: HFF cells, HCMV-luciferase reporter, 72 h; at 57.5 µM; hits give low values
How it was run: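 Compounds were evaluated in HFFs infected with an HCMV luciferase reporter virus (MOI 1 PFU/cell). Luciferase in lysates collected 72 h post infection served as the replication measure.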
On the % scale 0 is the no-effect control and ±100 the full control effect.

Row | Compound | activity change, negative = inhibition
1 | Cc1ccc(CC(=O)Nc2cccc(C#N)c2)cc1 | 6.08% (inactive)
2 | CCCN(CCC)C(=O)C(Cc1ccccc1)NS(=O)(=O)c1ccc2c(c1)c(=O)n(C)c(=O)n2C (configuration not stated) | 1.57% (inactive)
3 | Nc1nc(SCC(=O)Nc2ccc(Cl)c([N+](=O)[O-])c2)n[nH]1 | -9.65% (inactive)
4 | CCOC(=O)c1ccccc1NC(=O)c1sc2nc(-c3ccc(F)cc3)cn2c1C | -4.65% (inactive)
5 | Cc1ccc(NC(=O)c2ccc(S(=O)(=O)NCC3CCCO3)cc2)cc1C (configuration not stated) | 0.647% (inactive)
6 | O=C(NCCCO)C(=O)Nc1c2c(nn1-c1ccc(F)cc1)CSC2 | -5.08% (inactive)
7 | CCOc1ccc(Br)cc1CSC(=N)N | -73.3% (active)
8 | O=C1CCCC2=C1C(c1cccs1)CC(=O)N2c1ccc(F)cc1 (configuration not stated) | 18.4% (inactive)
9 | N#Cc1ccc(CSc2nnc(-c3ccccn3)n2-c2ccc(Cl)cc2)cc1 | -9.16% (inactive)
10 | Cc1ccc(NC(=O)C2CCC(C(C)(C)C)CC2)cc1S(=O)(=O)N1CCOCC1 (configuration not stated) | -25.3% (inactive)
11 | COc1cc(/C=C/C(=O)N2CCc3ccccc3C2)cc(OC)c1OC | 84.9% (inactive)
12 | O=C(CC(O)(C(F)(F)F)C(F)(F)F)Nc1ccc(Cl)c(Cl)c1 | -103% (active)
13 | Cn1c(=O)c2c(nc(SCC(=O)Nc3ccc(F)cc3)n2Cc2ccccc2)n(C)c1=O | 5.41% (inactive)
14 | C=CCNC(=O)c1cc2nc(C3CC3)cc(C(F)F)n2n1 | 37.6% (inactive)
15 | O=C(Nc1ccc2ccccc2c1)Nc1ccc2snnc2c1 | -97.2% (active)
16 | Cc1cccc(NC(=O)N2CCCCCC2)c1C | 57.9% (inactive)
17 | CCOC(=O)c1ccc(NC(=O)c2nc(SCc3ccc(F)cc3)ncc2Cl)cc1 | 13.6% (inactive)
18 | CC(NC(=O)CN(C)S(=O)(=O)c1ccc(F)cc1)C1CC2CCC1C2 (configuration not stated) | 5.39% (inactive)
19 | Cc1nn(C(=O)c2c(F)cccc2F)c(C)c1S(=O)(=O)N1CCOCC1 | 9.99% (inactive)
20 | CCOC(=O)CSc1nnc(CNC(=O)Cc2ccccc2)n1-c1ccccc1OC | -26.6% (inactive)
21 | Cc1ccccc1OS(=O)(=O)c1cccc([N+](=O)[O-])c1 | -19.5% (inactive)
22 | Cc1ccc(/C=N/NC(=O)C(NC(=O)c2ccccc2)c2n[nH]c(=O)c3ccccc23)cc1 (configuration not stated) | 19.8% (inactive)

Row | Compound | activity change, negative = inhibition
23 | CCC(=O)Nc1ccc(C(=O)CSc2nnc(CNc3ccc(Cl)cc3)o2)cc1OC | -87.9% (active)
24 | O=C1OC(C(=O)Nc2cccc(Br)c2)Cc2ccccc21 (configuration not stated) | 7.91% (inactive)
25 | O=C(CCC(=O)N/N=C/c1ccc(Br)o1)N/N=C/c1ccc(Br)o1 | -61.8% (active)
26 | CCc1ccc(NC(=O)CN2C(=O)CCSc3ccc(S(=O)(=O)N4CCCC4)cc32)cc1 | 14.8% (inactive)
27 | COc1ccccc1NC(=O)CSc1oc(-c2ccco2)nc1S(=O)(=O)c1ccc(Br)cc1 | 12.2% (inactive)
28 | Cc1ccc(-n2c(SCC(=O)Nc3cccc(F)c3)nc3c(oc4ccccc43)c2=O)cc1C | -8.05% (inactive)
29 | Cc1cc(C)c(NC(=O)Cn2c(SCC(=O)NCc3ccccc3)nc3ccccc32)c(C)c1 | -0.705% (inactive)
30 | O=C(Nc1ccc(S(=O)(=O)NCC2CCCO2)cc1)c1ccc(F)cc1 (configuration not stated) | -71.5% (active)
31 | CSc1ccc(C2c3c(oc4ccccc4c3=O)C(=O)N2CCCN2CCOCC2)cc1 (configuration not stated) | 7.95% (inactive)
32 | CCS(=O)(=O)c1nc(S(=O)(=O)c2ccc(C)cc2)c(NCc2ccc(Cl)cc2)s1 | -5.88% (inactive)
33 | COc1ccc(CCNc2cc(N3CCN(C(=O)c4ccccc4OC)CC3)ccc2[N+](=O)[O-])cc1OC | -94% (active)
34 | CCOC(=O)[C@]12CCCC=C1N(CCC1=CCCCC1)C(=O)[C@H](CC(=O)NCCCCc1ccccc1)C2 | -18.4% (inactive)
35 | C=C(C)C(=O)O[C@H]1C/C(C)=C\C(=O)/C=C(\C)[C@H](O)[C@@H]2OC(=O)C(=C)[C@@H]21 | -98.8% (active)
36 | CCC(CC)C(=O)Nc1ccc(S(=O)(=O)Nc2nccs2)cc1 | -32.7% (inactive)
37 | O=C(CSc1nccn1Cc1ccc(Cl)cc1)NCc1ccccc1 | -18.2% (inactive)
38 | CC(=O)N1CCCc2cc(S(=O)(=O)Nc3ccc(Cl)cc3F)ccc21 | -24.4% (inactive)
39 | CCOCCCNC(=O)c1cn(CC)c2ccc(S(=O)(=O)N3CCc4ccccc4C3)cc2c1=O | 8.54% (inactive)
40 | O=C(NCCc1csc(-c2ccc(C(F)(F)F)cc2)n1)C(=O)Nc1ccc(F)c(Cl)c1 | -16.3% (inactive)
41 | Cc1ccccc1-c1nc2scc(CCNC(=O)C(=O)Nc3ccc(F)cc3F)n2n1 | 2.08% (inactive)
42 | O=C(NCc1ccncc1)c1cccc(NS(=O)(=O)c2ccc(F)c(F)c2)c1 | -101% (active)
43 | O=C1CCN(CCCc2ccccc2)CCN1CCO | -6.21% (inactive)
44 | CN(Cc1ccccc1)C(=O)c1cc2c(=O)n(C)c3ccccc3c2s1 | 2.36% (inactive)

Row | Compound | activity change, negative = inhibition
45 | C=CCC1(CC=C)CCCN1C(=O)c1cc(COc2ccc(-n3cncn3)cc2)on1 | -87.7% (active)
46 | COc1ccc(CCNC(=O)Cn2c(=O)cc(C(F)(F)F)c3c(C)nn(C)c32)c(OC)c1 | 21.9% (inactive)
47 | COc1ccccc1C(=O)Oc1ccc(N2C(=O)CCC2=O)cc1 | -9.72% (inactive)
48 | CCOc1ccc(S(=O)(=O)N(CC(=O)NCCSCc2ccc(C)cc2)c2ccccc2)cc1 | 21.6% (inactive)
49 | COc1ccc2oc(-c3ccc(C)c(NC(=O)c4sc5ccccc5c4Cl)c3)nc2c1 | 47.4% (inactive)
50 | COc1ccc(CC(=O)Nc2nnc3n2CCS3)cc1OC | 1.77% (inactive)
51 | Cc1ncoc1C(=O)NCCC(c1ccccc1)c1ccccc1 | -6.8% (inactive)
52 | CC(C)NC(=O)N1CC(=O)N2[C@H](CO)[C@@H](c3ccc(Br)cc3)[C@H]2C1 | 1.46% (inactive)
53 | Brc1cccc(-c2nnn3c2nc(NC2CCCCC2)c2ccccc23)c1 | 34.7% (inactive)
54 | COCCNC(=O)c1ccc(N2CCC3(CC2)OCCO3)c([N+](=O)[O-])c1 | -4.44% (inactive)
55 | CCOc1ccc(S(=O)(=O)NCCC(=O)NNC(=O)c2ccc(F)cc2)cc1 | 70.6% (inactive)
56 | CC(C)c1ccc(C2CC(=O)N3CN(C4CCCCC4)CSC3=C2C#N)cc1 (configuration not stated) | -5.74% (inactive)
57 | Cc1nn(C(C)C(=O)NCCc2ccccc2)c(=O)c2c1sc1ccccc12 (configuration not stated) | -39.3% (inactive)
58 | Cc1ccc(-c2noc(CCC(=O)Nc3ccccc3N3CCN(C)CC3)n2)cc1 | -68.8% (active)
59 | NC(c1csc(NC(=O)Nc2ccccc2Oc2ccccc2)n1)c1ccccc1Cl (configuration not stated) | -24.7% (inactive)
60 | Cc1cccc2c1-c1sc(C(=O)Nc3ccc(F)cc3F)cc1CO2 | -12.8% (inactive)
61 | CCOc1ccc(-n2nc3ccc(NC(=O)c4ccc(OC)c(Cl)c4)cc3n2)cc1 | 1.85% (inactive)
62 | CCc1n[nH]c(=S)n1/N=C/c1c[nH]c2ccc(Br)cc12 | -6.5% (inactive)
63 | CN1C(=O)CC[C@@H](S(=O)(=O)c2ccccc2)[C@@H]1c1ccccc1 | 9.42% (inactive)
64 | Cc1ccc(S(=O)(=O)n2nc(-c3ccc(Cl)cc3)nc2NCc2ccccc2)cc1 | 8.1% (inactive)
65 | COc1ccccc1CC1(C)C(=O)Nc2ccc(OC(F)(F)F)cc21 (configuration not stated) | -18.7% (inactive)
66 | COc1ccc(-c2cc(=O)oc3cc(OC(C)C(=O)Nc4ccc(CN5CCOCC5)cc4)ccc23)cc1 (configuration not stated) | -70.7% (active)

Row | Compound | activity change, negative = inhibition
67 | CC1CC(C)CN(CC(=O)Nc2ccc(S(N)(=O)=O)cc2)C1 (configuration not stated) | -88.1% (active)
68 | O=C(NCc1ccncc1)c1ccc(NS(=O)(=O)c2cccc([N+](=O)[O-])c2)cc1 | -29% (inactive)
69 | O=C(NC(=S)N1CCN(Cc2ccccc2)CC1)c1ccccc1 | -3.08% (inactive)
70 | Cc1ccc(S(=O)(=O)N(C)C)cc1NC(=O)c1ccc(-n2cncn2)c([N+](=O)[O-])c1 | -7.42% (inactive)
71 | O=C(NN=Cc1ccccc1O)NN=Cc1ccccc1O | -96.4% (active)
72 | O=C(CNS(=O)(=O)c1cccs1)N1CCN(c2ccccc2Cl)CC1 | 68.5% (inactive)
73 | COc1cnc(-c2ccccn2)nc1Oc1ccc(C(C)(C)C)cc1 | -82.7% (active)
74 | Cc1c(Cl)c([N+](=O)[O-])nn1CC(=O)NCC1CCCO1 (configuration not stated) | 35.2% (inactive)
75 | CCC(Oc1ccccc1C)C(=O)Nc1ccc(S(=O)(=O)Nc2cc(C)on2)cc1 (configuration not stated) | 4.11% (inactive)
76 | COc1ccc(-c2cc(-c3nc(-c4cc(OC)c(OC)c(OC)c4)no3)[nH]n2)c(OC)c1 | -68.8% (active)
77 | NC1(C#Cc2ccc(F)c(-c3noc4ccccc34)c2)CCCCC1 | -18.5% (inactive)
78 | O=[N+]([O-])c1ccccc1S(=O)(=O)Nc1cccc2cccnc12 | -100% (active)
79 | Fc1ccc2nc(-c3ccccc3)nc(SCc3nnc(-c4ccccc4)o3)c2c1 | 1.64% (inactive)
80 | Cc1ccc(CN(C(=O)COc2ccc(Cl)cc2C)C2CCS(=O)(=O)C2)o1 (configuration not stated) | 51.5% (inactive)
81 | COc1ccccc1NC(=O)C1CCN(C(=O)c2ccc(C(C)(C)C)cc2)CC1 | 28.4% (inactive)
82 | COc1cccc(CNC(=O)C(NS(=O)(=O)c2ccc3nc(C)sc3c2)C(C)C)c1 (configuration not stated) | -9.19% (inactive)
83 | O=C(CN1CCN(C(=S)NC2CCCC2)CC1)Nc1ccc(Oc2ccccc2)cc1 | -79.5% (active)
84 | C[C@@H](NC(=O)OC(C)(C)C)c1nnc(S(=O)(=O)Cc2ccccc2)o1 | -105% (active)
85 | CCC(C)c1ccc2oc(-c3ccc(NC(=O)c4cc5ccccc5o4)cc3)nc2c1 (configuration not stated) | -17.9% (inactive)
86 | CC1CCCCC1NC(=O)CCS(=O)(=O)c1ccc2c(c1)NC(=O)CO2 (configuration not stated) | -22.8% (inactive)
87 | C=CS(=O)c1sc(Cl)c(N2CCOCC2)c1[N+](=O)[O-] (configuration not stated) | -29.1% (inactive)

From PubChem BioAssay AID1259415 (National Center for Advancing Translational Sciences (NCATS), 2018)
